# Assay results: PubChem BioAssay AID1851 (National Center for Advancing Translational Sciences (NCATS), 2009)
# Screen size: about 16,000 compounds; about 5,800 (36%) were called active. Another 23% or so got no clear call; they are omitted. The list shows a part of the results. A structure can be active in one record and inactive in another. A number with no mark means an inactive call. The call rests on the fitted dose curve; in most records, active means well fitted curve in the direction sought with a large enough effect; inconclusive means small, poorly fitted or top-dose-only effect, or effect the other way; inactive means no such curve, though single readings can be large or run the other way. Peptide text beside a SMILES is read from it. * marks the point of attachment. PhAc = O=C(Cc1ccccc1)*; OBn = c1ccc(CO*)cc1
# Target: Cytochrome P450 2C19 (Homo sapiens) (UniProt P33261)
# Sequence (P33261 whole entry, looked up): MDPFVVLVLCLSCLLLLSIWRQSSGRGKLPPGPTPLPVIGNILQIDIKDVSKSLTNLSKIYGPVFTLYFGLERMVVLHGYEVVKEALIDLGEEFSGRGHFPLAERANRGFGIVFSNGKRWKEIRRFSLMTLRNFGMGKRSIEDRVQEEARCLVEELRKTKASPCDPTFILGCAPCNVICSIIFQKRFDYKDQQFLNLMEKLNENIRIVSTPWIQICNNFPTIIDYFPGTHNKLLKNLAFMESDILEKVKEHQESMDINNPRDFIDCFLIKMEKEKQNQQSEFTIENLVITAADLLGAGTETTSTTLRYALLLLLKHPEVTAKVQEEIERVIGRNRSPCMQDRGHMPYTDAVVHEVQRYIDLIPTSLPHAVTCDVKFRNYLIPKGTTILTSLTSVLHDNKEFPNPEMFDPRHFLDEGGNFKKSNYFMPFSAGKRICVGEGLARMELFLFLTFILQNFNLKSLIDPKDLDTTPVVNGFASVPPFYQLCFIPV
# Experiment: Cytochrome panel assay with activity outcomes
# Details: recombinant CYP, pro-luciferin dealkylation, luminescence, p450-cyp2c19; series mostly up to 57.1 µM
# On the % scale 0 is the no-effect control and ±100 the full control effect.
Compound,"activity, negative = inhibition",AC50
CN(C)C(=O)c1ccc(-c2nc(Nc3ccccc3)c3ccccc3n2)cc1,,15.8 µM (active)
O=C(O)C1=CCCNC1,,inactive
COc1ccc(CC(=O)Nc2cccc(/C(C)=N/NC(=O)c3cccc([N+](=O)[O-])c3)c2)cc1,,14.1 µM (active)
Cc1cc(C)c(O)c(Cc2cccc(Cc3cc(C)cc(C)c3O)c2O)c1,8% [at 11.4 µM],
C[N+]1(C)CCc2cc(O)c(O)cc2[C@H]1Cc1ccc(O)c(O)c1,26.9% [at 11.4 µM],
Cc1cccc(NC(=O)NNC(=O)c2cc(-c3ccccc3Cl)nc3ccccc23)c1,,3.16 µM (active)
COC(=O)c1ccccc1N/C=C1\CCc2c(c(C)nn2-c2ccccn2)C1=O,,1.26 µM (active)
CN1CCN(c2ncc3nc(-c4cc(F)cc(F)c4)c(=O)n(C)c3n2)CC1,,inactive
C[C@@H]1CCCC(CC(=O)O)(CC(=O)O)C1,9.85% [at 11.4 µM],
CCCN[C@@H](C)C(=O)Nc1ccccc1C,,inactive
Cn1c(=O)c(-c2ccc(Cl)cc2)nc2cnc(OCc3ccccc3)nc21,,inactive
COc1ccc(-c2cc(C3CCN(c4ccc(C(C)=O)cc4[N+](=O)[O-])CC3)[nH]n2)cc1,,2.24 µM (active)
CCC/C=C(\CCC)C(NS(C)(=O)=O)c1ccccc1 (configuration not stated),,7.94 µM (active)
CO[C@@H]1/C=C\CC(=O)N[C@@H](C)C(=O)OC[C@H](NS(=O)(=O)c2ccc(C)cc2)[C@H](C)/C=C\CC(=O)OC[C@H]1C,-0.432% [at 11.4 µM],
COc1cc2c3cc1Oc1c(OC)c(OC)cc4c1[C@@H](Cc1ccc(O)c(c1)Oc1ccc(cc1)C[C@@H]3N(C)CC2)CN(C)C4,-44.9% [at 11.4 µM],
C[C@@H]1C[C@@H]2[C@H]3CCC4=CC(=O)C=C[C@]4(C)[C@]3(Cl)[C@@H](O)C[C@@]2(C)[C@@]1(O)C(=O)CO,,inactive
O=C(C[N+]1(c2ccccc2)CCOCC1)c1ccccc1,-17.3% [at 11.4 µM],
COc1cc(CNC(C)(C)CO)ccc1OCC(=O)Nc1ccc(Br)cc1,,22.4 µM (active)
Clc1ccccc1C(Nc1cnccn1)Nc1cnccn1,12% [at 11.4 µM],
CCOc1ccc(OCCOCCN2CCc3ccccc3C2)cc1,,14.1 µM (active)
CCOC(=O)CC(NC(=O)c1cccs1)c1ccc(OCC)cc1 (configuration not stated),,2.82 µM (active)
COc1ccc(S(=O)(=O)N2CCCN(CC(=O)Nc3ccc(OC)c(Cl)c3)CC2)cc1,,0.0631 µM (active)
O=C1CC(N2CCN(CCc3ccccn3)CC2)C(=O)N1c1ccc(Cl)cc1 (configuration not stated),,8.91 µM (active)
CCCCN(C(=O)Nc1ccc(OCC)cc1)C1CCN(C(C)=O)CC1,,inactive
CO[C@H]1[C@@H](OC(N)=O)[C@H](O)[C@@H](Oc2ccc3c(O)c(NC(=O)c4ccc(O)c(CC=C(C)C)c4)c(=O)oc3c2C)OC1(C)C,,inactive

Compound,"activity, negative = inhibition",AC50
COc1ccc(C2Nc3ccccc3C(=O)N2Cc2ccco2)cc1COc1ccc([N+](=O)[O-])cc1 (configuration not stated),,2.51 µM (active)
CCCn1c(=O)c2c(ncn2C)n(CCC)c1=O,,inactive
CCOc1ccc(NC(=O)N(C2CCCCC2)C(C)c2ccncc2)cc1 (configuration not stated),,7.08 µM (active)
CCc1nnc(SCc2ccc(OC(C)C)cc2)n1N,,10 µM (active)
O=[N+]([O-])C1=CC=C2C(=NC3(CCCCC3)N2O)C1=NC1CCCCC1,,3.16 µM (active)
CC(=O)NN1C(=O)c2ccc(Oc3ccc([N+](=O)[O-])cc3)cc2C1=O,,inactive
COc1ccc(/C(O)=C2\C(=O)C(=O)N(c3cc(C)on3)C2c2ccc(OC)c(OC)c2)cc1OC (configuration not stated),,inactive
O=S(=O)(c1ccccc1)N1CCCC1c1nc2ccccc2s1 (configuration not stated),,4.47 µM (active)
CCCCn1c(SCC(N)=O)nc2ccc(N3CCOCC3)cc2c1=O,,inactive
N[C@H](C(=O)O)[C@@H]1C[C@@H]1C(=O)O,,inactive
Cc1nc2c(c(-c3ccccc3)c1C#N)C(=O)c1ccccc1-2,,1 µM (active)
COC(=O)COc1ccsc1C(=O)OC,,inactive
COCCNC(=O)COc1ccc(Oc2ccccc2)cc1,,11.2 µM (active)
CN(C)/N=N\c1nc[nH]c1C(N)=O,,inactive
CC(=O)Nc1ccc(Nc2ncnc3c2cnn3-c2ccccc2)cc1,,2.82 µM (active)
O=c1cnc2cnc(Oc3ccccc3)nc2n1CCc1ccccc1,,6.31 µM (active)
COC(=O)[C@@]1(Cc2ccccc2)[C@H]2c3cc(C(=O)N4CCCC4)n(Cc4nc5ccccc5[nH]4)c3C[C@H]2CN1C(=O)c1ccccc1,,15.8 µM (active)
C=CCn1cc(/C=N\NC(=O)c2cc3c(ccc4ccccc43)o2)c2ccccc21,,4.47 µM (active)
CC(C)NNC(=O)c1ccncc1,,inactive
CCOC(=O)N1CCC(NC(=O)CSCc2cnn(-c3ccccc3)c2-n2cccc2)CC1,,5.01 µM (active)
CCOc1ccc(/C(O)=C2/C(=O)C(=O)N(CC3CCCO3)C2c2ccc(C)o2)cc1 (configuration not stated),,inactive
N#CCCn1c(=O)c(-c2ccccc2)nc2cnc(Oc3cccc(Cl)c3)nc21,,inactive
COc1ccc(-c2n[nH]c(C)c2-c2ccc(Cl)cc2)c(O)c1,,2.51 µM (active)
Clc1ccc(-c2csc(N3CCC(c4ccccc4)C3)n2)cc1 (configuration not stated),,10 µM (active)
O=S(=O)(O)c1cc(O)c2c(N=Cc3ccccc3O)cc(S(=O)(=O)O)cc2c1,,1.58 µM (active)

Compound,"activity, negative = inhibition",AC50
O=C(CSC1=NCCS1)N1CCN(c2ccc(Cl)cc2)CC1,,3.55 µM (active)
CCCC(=O)Nc1nnc(SCC(=O)NCc2cccs2)s1,,14.1 µM (active)
OCCN1CCOCCOCCN(CCO)CCN(CCO)CC1,,inactive
CC(C)=C[C@H]1[C@@H](C(=O)Oc2ccccc2C(C)C)C1(C)C,,1.26 µM (active)
Cc1ccc(CC(=O)N2CC(C)OC(C)C2)cc1 (configuration not stated),,8.91 µM (active)
CCc1nnc(NC(=O)CCC(=O)N2CCN(c3ccccn3)CC2)s1,,inactive
CC(C)CC(c1nnnn1C(C)C)N1CCN(c2ccccc2)CC1 (configuration not stated),,5.01 µM (active)
Cc1ccc(Cl)cc1N1CCN(S(=O)(=O)c2ccc3c(c2)OCCO3)CC1,,3.98 µM (active)
COc1ccc(OC)c(C2C3=C(COC3=O)Nc3cc4c(cc32)OCO4)c1 (configuration not stated),,1.12 µM (active)
NC(N)=NC(=O)c1nc(Cl)c(N)nc1N,,inactive
N#Cc1ccc(C(c2nnnn2Cc2ccccc2)N2CCCC2)cc1 (configuration not stated),,11.2 µM (active)
Cc1cnc(CNc2ncncc2-c2ccoc2)cn1,,inactive
CC1(C)SC(=S)N(Cc2ccc3c(c2)OCO3)C1N(O)C(=O)NC1CCCCC1 (configuration not stated),,3.55 µM (active)
C/C(=N\NC(=O)c1ccc(Cl)cc1)c1cccc(NC(=O)C(C)C)c1,,17.8 µM (active)
COc1cccc(NC(=O)c2cc(-c3cccnc3)nc3c(Cl)cccc23)c1,,6.31 µM (active)
O=c1[nH][nH]c(C(F)(F)F)c1C=Nc1cccc(Cl)c1,,inactive
CC(C)(C[C@@]1(C)NC(=O)NC1=O)OCc1ccccc1,18.1% [at 11.4 µM],
CC(C)c1ccc(/C(C(=O)O)=C(\O)C(=O)O)cc1,-8.84% [at 11.4 µM],
Clc1ccc(-c2cc3ccccc3[nH]2)cc1,,3.16 µM (active)
CC(C)=CCNc1ncnc2nc[nH]c12,26.8% [at 11.4 µM],
Cc1nnc(-c2cccc(Br)c2)c2cn(-c3ccc(Br)cc3)nc12,,5.01 µM (active)
Cc1nc2cnc(N3CCOCC3)nc2n(Cc2cccs2)c1=O,,inactive
CC(C)CN=C(N)N=C(N)N,-8.28% [at 11.4 µM],
CCCCN=c1sc(C(=O)OC)cc(=O)n1CCCC,,2.24 µM (active)
COC(=O)CC1C(=O)NCCN1C(=O)Nc1ccc(Cl)cc1 (configuration not stated),,inactive

Compound,"activity, negative = inhibition",AC50
O=c1c(-c2cc(F)cc(F)c2)nc2cnc(N3CCOCC3)nc2n1-c1ccccc1,,inactive
O=C(Cc1ccc(-n2c(=O)[nH]c3ccccc3c2=O)cc1)N1CCN(c2cccc(Cl)c2)CC1,,8.91 µM (active)
CC(C)NC(=O)CSc1nnc(C2CC2)n1-c1ccccc1,,inactive
COc1c(Cl)cc(Cl)cc1CNCCNCCO,,inactive
COC(=O)c1ccccc1NC(=O)c1ccc(Cn2cc(Cl)cn2)o1,,1.12 µM (active)
COc1ccccc1CNc1nc(-c2cccc(C#N)c2)nc2ccccc12,,3.98 µM (active)
CC(C)C[C@H](NC(=O)[C@@H](O)[C@@H](N)Cc1ccccc1)C(=O)O,,inactive
O=C(N/N=C\c1cn(-c2ccccc2)nc1-c1ccccc1)c1ccc(Br)o1,,2 µM (active)
O=C(Nc1ccccc1C(=O)NCCc1ccccc1)c1ccco1,,8.91 µM (active)
Clc1ccc(/C=N/Nc2nnc(-c3ncc[nH]3)c3ccccc23)cc1,,11.2 µM (active)
COCCNc1nc(-c2ccc(N(C)C)cc2)nc2ccccc12,,15.8 µM (active)
CC(=O)OC[C@@H]1O[C@@H](O/N=C2/C[C@@H](O)[C@@H](O)[C@@H]3[C@@H]4C(=O)N(C(C)(C)C)C(=O)[C@H]4CC[C@@H]23)[C@H](OC(C)=O)[C@H](OC(C)=O)[C@@H]1OC(C)=O,11.3% [at 11.4 µM],
O=C(CNC(=O)Cc1ccccc1)NCC(=O)OCc1ccccc1 (PhAc-Gly-Gly-OBn),,inactive
O=C(O)C[C@H](S)C(=O)O,13.1% [at 11.4 µM],
NC(=NCCC[C@H](N)C(=O)O)NO,,inactive
C=CCOc1cccc(CNn2cn[nH]c2=S)c1,,7.94 µM (active)
Cc1ccc(C(=O)C(OC(=O)CNS(=O)(=O)c2ccccc2)c2ccccc2)cc1 (configuration not stated),,10 µM (active)
O=C(c1cccc(F)c1)N1CCC2(CCN(Cc3ccccc3)CC2)CC1,,inactive
COc1ccc(CNC(=O)C2CC(c3cccc([N+](=O)[O-])c3)=NO2)cc1 (configuration not stated),,10 µM (active)
O=c1nc2ccccc2c2n1CC(CN1CCN(c3cccc(Cl)c3)CC1)N2 (configuration not stated),,inactive
COC(=O)C1=C(C)NC(C)=C(C(=O)OCCSc2ccccc2)[C@@H]1C,,0.2 µM (active)
COc1ccc(OC)c(C(=O)CSc2nnc(Cc3cccs3)n2CCc2ccccc2)c1,,1.78 µM (active)
